# Records with an inconclusive call do not appear. Entries that show only a call come without a potency. Values without a mark were called inactive. Calls of active or inactive are those of the source. Calls come from the whole dose curve; as a rule, active = well fitted curve in the direction sought with a large enough effect; inconclusive = small, poorly fitted or top-dose-only effect, or another doubt; inactive = no such curve, though single readings can be large; an effect the other way counts as inactive or inconclusive.
# Assays:
# [1] = molecular target: Cellular tumor antigen p53 (Homo sapiens) (UniProt P04637); test: Primary qHTS for small molecule compounds that upregulate eGFP-tagged delta133p53alpha (in N-terminal) cells. (AID 2060322); conditions: NCI-H358 eGFP-delta133p53alpha fluorescence, 24 h; activation: active compounds read high; note: nearly all actives have a fitted effect of over 75% in size; note: potency is the fitted concentration of half-maximal effect
# Method in brief: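 NCI-H358 cells pre-induced 24 h with 10 ng/ml doxycycline to express N-terminal eGFP-delta133p53alpha, then dosed 24 h at 37C without doxycycline; fixed, Hoechst-stained, GFP intensity by laser scanning cytometry, normalized to DMSO (0%) and 57.5 uM 5-azacytidine (100%).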
# [2] = molecular target: Aldehyde dehydrogenase, mitochondrial (Homo sapiens) (UniProt P05091); test: qHTS for Inhibitors of the Aldehyde Dehydrogenase Family (ALDH2) Primary screen (AID 2061308); conditions: ALDH2 enzyme inhibition qHTS, 1536-well; series mostly up to 56 µM; note: nearly all actives have a fitted effect of over 55% in size
# [3] = molecular target: Retinaldehyde dehydrogenase 3 (Homo sapiens) (UniProt P47895); test: qHTS for Inhibitors of the Aldehyde Dehydrogenase Family (ALDH1A3) Primary screen (AID 2061315); conditions: ALDH inhibition qHTS; series mostly up to 56 µM
# Cellular tumor antigen p53 (Homo sapiens), sequence (P04637 whole entry, looked up): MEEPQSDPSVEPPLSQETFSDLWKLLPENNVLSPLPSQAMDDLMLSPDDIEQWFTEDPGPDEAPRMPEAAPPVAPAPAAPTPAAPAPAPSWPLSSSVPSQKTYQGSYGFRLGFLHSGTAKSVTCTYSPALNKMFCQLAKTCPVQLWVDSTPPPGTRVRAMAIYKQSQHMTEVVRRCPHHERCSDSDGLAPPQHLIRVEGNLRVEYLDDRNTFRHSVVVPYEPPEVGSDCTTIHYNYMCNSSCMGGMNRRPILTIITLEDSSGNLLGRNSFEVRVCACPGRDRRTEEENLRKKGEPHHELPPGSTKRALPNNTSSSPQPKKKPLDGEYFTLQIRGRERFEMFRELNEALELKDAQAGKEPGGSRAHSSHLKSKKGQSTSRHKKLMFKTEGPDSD
SMILES,activation [1],Potency [2],Potency [3],"activity change, negative = inhibition [2]","activity change, negative = inhibition [3]",Potency [1]
CC(C)C(=O)OC[C@H]1O[C@H](O[C@H]2O[C@H](CO)[C@@H](O)[C@H](O)[C@H]2O)[C@H](O)[C@@H](O)[C@@H]1O,-6.11%,inactive,inactive,,,
CC(C)(C)OC(=O)N1CCC(OCc2nc(-c3ccncc3)no2)CC1,-3.34%,inactive,inactive,,,
COC1=CC(=O)C[C@@H](C)[C@]12Oc1cc(OC)cc(OC)c1C2=O,4.58%,inactive,inactive,,,
CCOC(=O)N1c2ccc(C(F)(F)F)cc2C(N(Cc2cc(C(F)(F)F)cc(C(F)(F)F)c2)C(=O)OC)CC1CC (configuration not stated),-4.3%,inactive,inactive,,,
COc1c(C)c(OCC=C(C)C)cc2c1CNC2=O,-19.8%,inactive,inactive,,,
O=C(O)/C=C/c1ccc(O[C@@H]2O[C@H](CO)[C@@H](O)[C@H](O)[C@H]2O)cc1,-3.82%,inactive,inactive,,,
CC12CCC(OC3OC(CO)C(O)C(OC4OC(CO)C(O)C(O)C4O)C3O)CC1CCC1C2CCC2(C)/C(=C3/COC(=O)C3)CCC12O (configuration not stated),-3.82%,inactive,inactive,,,
CC(=O)O[C@H]1CC[C@@]2(CI)C(=CC[C@@H]3[C@@H]2CC[C@]2(C)[C@@H]([C@H](C)CCCC(C)C)CC[C@@H]32)C1,21.7%,,,-4.11% [at 11.2 µM],5.91% [at 11.2 µM],
C=CC(=O)Nc1cc(Nc2nccc(-c3c[nH]c4ccccc34)n2)c(OC)cc1N(C)CCN(C)C,,inactive,inactive,,,10.7 µM (active)

# — PubChem BioAssay (NCATS)
